Compound activity (PubChem)
TsaE inh – inhibitors of E. coli YjeE (TsaE); P0AF67; purified YjeE enzyme, qHTS inhibition assay; Potency, µM; 0.05% of 71,000 active
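Fluorescence polarization of a BODIPY Texas Red–ADP probe (2 uM) bound to purified YjeE (10 uM) was read after 15 min room-temperature incubation with compounds. Loss of polarization marks inhibitors; ADP serves as titrated control.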
BRCT inh green – blocks human BRCA1 BRCT binding to phosphopeptide, green readout; P38398; BRCA1 BRCT-phosphopeptide binding, green fluorescence polarization; Potency, µM (highest dose often 76.9 µM), without a hit: at the top dose activity change, negative = inhibition, actives largely listed as inhibitors; 0.05% of 75,000 active; AID 875;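 note: potency is the fitted concentration of half-maximal effect; plate controls were peptide without protein for full effect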
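Fluorescence polarization: His-tagged BRCT (~35 kDa BRCA1 C-terminus, 250 nM) bound to 100 nM fluorescein-labeled phosphorylated 10-aa BACH1 peptide, pH 7.3 phosphate buffer with DTT and Tween 20. Compounds incubated 12 min at room temperature; inhibition read as lowered polarization.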
BRCT inh red – inhibitors of human BRCA1 BRCT-phosphoprotein interaction (red fluorophore) | P38398 | BRCT-phosphopeptide binding, red fluorescence polarization | Potency, µM (highest dose often 76.9 µM), inactives show at the top dose activity change, negative = inhibition, most hits filed as inhibitors | 0.03% of 75,000 active | AID 892; note: % is set by controls: 0 for no effect and ±100 for the full control effect
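Fluorescence polarization: 100 nM His-tagged BRCA1 BRCT with 100 nM TAMRA-labelled phospho-BACH1 decapeptide, phosphate buffer pH 7.3 with 150 mM NaCl, DTT, 0.01% Tween 20; 12 min RT. Binding inhibition seen as FP decrease.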
DNA Pol III inh – inhibitors of bacterial DNA polymerase III holoenzyme; reconstituted DNA polymerase III holoenzyme replication, biochemical; Potency, µM (highest dose often 57.1 µM), without a hit: at the top dose activity change, negative = inhibition; 0.25% of 71,000 active; AID 603; note: potency is the fitted concentration of half-maximal effect; % is set by controls: 0 for no effect and ±100 for the full control effect
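Reconstituted *E. coli* holoenzyme (0.35 nM Pol III, 1 nM beta, 154 nM SSB, 2 nM primase) was preincubated with compound for 15 min at RT. Synthesis on 1.4 nM ssM13Gori ran 35 min, then was stopped with PicoGreen/EDTA and read as dsDNA fluorescence.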
Tau fil binding – binds recombinant human tau filaments | 2% of 71,000 active | AID 596 | Potency, µM (top dose mostly 57.1 µM), without a hit: top-dose activity change, negative = inhibition | P10636 | recombinant tau filaments, thioflavin S fluorescence, 15 h; filaments grown with octadecylsulfate alongside compound;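 note: potency is the fitted concentration of half-maximal effect; % is set by controls: 0 for no effect and ±100 for the full control effect; actives lower thioflavin S fluorescence by blocking filaments or displacing dye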
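Quantitative HTS: thioflavine S signal from ODS-induced tau filaments, excited at 450 nm, emission 510 nm. Conditions: 1 uM tau, 30 uM ODS, 15 h at 37 C, pH 7.4.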
ALOX15 inhib – inhibitors of human 15-lipoxygenase (ALOX15). 1.4% of 74,000 active. AID 887. P16050. Potency, µM (highest dose often 57.1 µM), without a hit: top-dose activity change, negative = inhibition, most hits filed as inhibitors. purified 15hLO-1, xylenol orange hydroperoxide absorbance; note: potency is the fitted concentration of half-maximal effect; % is set by controls: 0 for no effect and ±100 for the full control effect; nearly all actives have a fitted effect of over 55% in size
Target sequence (P16050 whole entry, looked up): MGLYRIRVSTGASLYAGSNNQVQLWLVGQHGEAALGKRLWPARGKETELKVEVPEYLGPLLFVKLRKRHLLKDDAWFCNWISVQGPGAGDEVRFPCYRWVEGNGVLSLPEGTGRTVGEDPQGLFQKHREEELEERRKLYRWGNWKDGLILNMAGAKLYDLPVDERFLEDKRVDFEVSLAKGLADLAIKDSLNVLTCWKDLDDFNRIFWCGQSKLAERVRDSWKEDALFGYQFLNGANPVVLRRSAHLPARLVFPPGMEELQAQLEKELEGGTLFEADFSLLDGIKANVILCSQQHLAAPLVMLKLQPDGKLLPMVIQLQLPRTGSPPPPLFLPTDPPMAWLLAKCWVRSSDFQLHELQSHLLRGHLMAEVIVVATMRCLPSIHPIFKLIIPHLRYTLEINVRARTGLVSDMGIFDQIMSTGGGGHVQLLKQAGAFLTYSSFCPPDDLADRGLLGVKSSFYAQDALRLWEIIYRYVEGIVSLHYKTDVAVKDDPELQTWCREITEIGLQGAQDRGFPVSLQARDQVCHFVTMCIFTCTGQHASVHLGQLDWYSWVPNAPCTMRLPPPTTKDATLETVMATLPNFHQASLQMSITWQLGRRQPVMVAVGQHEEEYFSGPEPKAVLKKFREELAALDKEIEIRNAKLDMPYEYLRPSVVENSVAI
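Purified human 15hLO-1 (40 nM final) in 25 mM Hepes pH 7.5, 0.01% Triton X-100 was preincubated with compound 15 min at room temperature, then reacted 6 min with 50 uM arachidonic acid; hydroperoxide detected by Fe-XO, 573/405 nm absorbance ratio.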
Numbers without * were called inactive; i = inactive; ? = inconclusive; . = not tested or not shown; [ ] = remark or other dose. Shown are actives, neighbours in structure and some others; about 3.1% of the full set was active somewhere. Calls come from the whole dose curve; as a rule, active = well fitted curve in the direction sought with a large enough effect; inconclusive = small, poorly fitted or top-dose-only effect, or another doubt; inactive = no such curve, though single readings can be large; an effect the other way counts as inactive or inconclusive.

SMILES	TsaE inh	BRCT inh green	BRCT inh red	DNA Pol III inh	Tau fil binding	ALOX15 inhib
Cc1cc2oc3c(c(=O)c2cc1C)C(c1ccc(F)cc1)N(CCCN1CCOCC1)C3=O (stereo not drawn)	i	-4%	-7%	-6%	20µM*	-15%
COC(=O)C1C(=O)C2=C(CC1C)NC(C)=C(C(=O)OC1CCCCC1)C2c1ccc(N(C)C)cc1 (stereo not drawn)	i	5%	0%	1%	25µM*	16µM*
COc1ccccc1-c1cncnc1Nc1ccccc1	i	-1%	-2%	-7%	-5%	25µM*
CCOC(=O)c1c(N2C(=O)C3C4C=CC(O4)C3C2=O)sc2c1CCCC2 (stereo not drawn)	i	-1%	0%	4%	28%	7.9µM*
C=CCSC1=N/C(=C\C=C\c2ccco2)C(=O)S1	i	-4%	-10%	?	10µM*	20µM*
COc1ccc(NC(=O)N2CC[C@@]3(CCCN(C(=O)c4cccc(F)c4)C3)C2)cc1	i	1%	-1%	-8%	0%	0%
CCC(C)(C)n1nnnc1CN(Cc1ccco1)Cc1cc2cc3c(cc2[nH]c1=O)OCO3	i	2%	-2%	-2%	41%	0.0079µM*
CCOC(=O)c1nn(-c2ccccc2)c(=O)c2c(N)scc12	i	-3%	-1%	-3%	-20%	5µM*
CCOC(=O)c1sc(=S)n(-c2cc(F)ccc2F)c1N	i	-1%	0%	2%	-2%	?
C=CCn1c(N)c(-c2nc3ccccc3n2C)sc1=S	i	1%	1%	-5%	16µM*	-8%
CO[C@]1(NC(=O)Cc2cccs2)C(=O)N2C(C(=O)O)=C(COC(N)=O)CS[C@H]21	i	0%[34.4 µM]	0%[34.4 µM]	-5%[25.6 µM]	-8%[25.6 µM]	9%[25.6 µM]
c1ccc(-c2csc(-c3nc4ccccc4[nH]3)n2)cc1	.	?	-2%	.	.	7.9µM*
O=c1c2c([nH]c3ccc(Br)cc13)CCCC2	i	0%	0%	-1%	12%	-6%
COc1ccccc1-c1nc(NC2CC2)c2ccccc2n1	i	-3%	0%	-11%	16µM*	-17%
O=C1C(Cl)=C(N2CCCCC2)C(=O)N1c1ccccc1	i	0%	1%	-2%	-4%	16µM*
O=c1c(-c2ccc(Cl)cc2)nc2cnc(Oc3ccccc3)nc2n1C1CC1	i	-1%	0%	-3%	13µM*	-10%
O=C(O)/C=C\C(=O)N1Cc2cc3ccccc3nc2C1	i	1%[15.4 µM]	-1%[15.4 µM]	-8%[11.4 µM]	4%[11.4 µM]	-3%[11.4 µM]
O=C(N1CCOCC1)N1CCN(Cc2ccccc2)CC1	i	-2%	1%	-7%	9%	-10%
O=C(O)CC[C@@]1(c2ccccc2)NC(=O)NC1=O	i	0%[15.4 µM]	1%[15.4 µM]	-1%[11.4 µM]	-7%[11.4 µM]	3%[11.4 µM]
COc1ccc(OC)c(S(=O)(=O)n2ccnc2)c1	i	-1%	0%	-6%	-8%	1%
Cc1ccccc1-c1cc(-c2ccccc2O)n[nH]1	i	1%	1%	4%	?	16µM*
COc1ccc(OC)c(N2C(=O)[C@@H]3C(c4ccccc4Cl)=NO[C@@H]3C2=O)c1	i	-3%	-3%	32µM*	?	-24%
Cn1c(-c2nc(-c3ccccc3)cs2)nc2ccccc21	.	40µM*	-4%	.	.	?
COc1ccccc1-c1nccc(Nc2ccc(F)cc2)n1	i	-2%	-1%	-8%	16µM*	-17%
COC(=O)[C@@H]1C[C@@]2(O)[C@H](O)[C@H](O)[C@H](O)C[C@H]2N1Cc1c(F)cccc1Cl	.	0%	-1%	.	.	.
SMILES	TsaE inh	BRCT inh green	BRCT inh red	DNA Pol III inh	Tau fil binding	ALOX15 inhib
O=C1C[C@@H](O)[C@@H](O)[C@H]2[C@@H]3C(=O)N(C[C@@H]4CCCO4)C(=O)[C@@H]3CC[C@H]12	.	-4%[15.4 µM]	1%[15.4 µM]	.	.	2%[11.4 µM]
O=c1cc(-c2ccc(O)c(O)c2)oc2cc(O[C@@H]3O[C@@H](CO)[C@@H](O)[C@@H](O)[C@H]3O)cc(O)c12	i	.	.	1µM*	?	.
O=C(NCc1cccc2ccccc12)[C@H]1C[C@@H]1[C@H](NP(=O)(c1ccccc1)c1ccccc1)c1ccccc1	i	3%	0%	-4%	30%	.
Cn1c(O)c(N=N/C(=N/c2ccccn2)c2ccccn2)c2cc(Br)ccc21	.	-5%	-1%	.	.	?
Cc1c2oc3c(C)ccc(C(=O)N[C@@H]4C(=O)N[C@@H](C(C)C)C(=O)N5CCC[C@@H]5C(=O)N(C)CC(=O)N(C)[C@@H](C(C)C)C(=O)O[C@H]4C)c3nc-2c(C(=O)N[C@@H]2C(=O)N[C@@H](C(C)C)C(=O)N3CCC[C@@H]3C(=O)N(C)CC(=O)N(C)[C@@H](C(C)C)C(=O)O[C@H]2C)c(N)c1=O	i	0%	-1%	0.13µM*	?	?
C[C@H]1C[C@@H]2[C@H]3CCC4=CC(=O)C=C[C@@]4(C)[C@]3(Cl)[C@@H](Cl)C[C@]2(C)[C@]1(O)C(=O)COP(=O)(O)O	i	.	.	2%[11.4 µM]	4%[11.4 µM]	.
CC1(C)CC(=O)C2=C(C1)OC(N)=C(C#N)C2C1CC=CCC1 (stereo not drawn)	i	-1%	-3%	-2%	-11%	32µM*
CCOC(=O)C1=CC(OC(CC)CC)C(NC(C)=O)C(N)C1 (stereo not drawn)	.	-1%[3.08 µM]	0%	.	.	-4%
Cc1ccccc1N1C(=O)C(Cl)=C(N2CCCCCC2)C1=O	i	0%	1%	-2%	13µM*	10µM*
COc1ccc(N2CSC3=C(C#N)C(c4cc(OC)ccc4OC)CC(=O)N3C2)c(OC)c1 (stereo not drawn)	i	12%	0%	-8%	25µM*	?
Nc1nc2c(C(=O)NCc3cccs3)nnn2c2cccc(Cl)c12	i	-1%[15.4 µM]	-1%[15.4 µM]	-4%[11.4 µM]	-5%[11.4 µM]	15%[11.4 µM]
Nc1ccc(N=Nc2ccccc2)c(N)n1	i	1%[3.08 µM]	0%	-6%	13µM*	?
O=S(=O)(O)c1ccc2c(N=Nc3c(O)ccc4ccccc34)cccc2c1	i	-1%[15.4 µM]	1%[15.4 µM]	-11%[11.4 µM]	3.2µM*	-14%[11.4 µM]
CN(C)Cc1ccccc1-c1nc(NCc2cccs2)c2ccccc2n1	i	3%	-2%	-13%	148%	3%
O=C(NC1CCCC1)c1ccc2nc[nH]c2c1	i	-1%	-5%	0%	13%	1%
Nc1ncnc2oc(-c3ccco3)c(-c3ccco3)c12	100µM*	-27%	?	10µM*	8%	2.5µM*
Cn1cnnc1SCC(=O)c1ccc2c(c1)CCCC2	i	0%	-2%	-1%	-6%	-3%
Cc1ccc(-c2cc(-c3ccccc3Cl)[nH]n2)c(O)c1	i	1%	0%	-2%	0%	.
COc1cccc(C(=O)NC2CC3CCCC(C2)N3CC(=O)Nc2ccc(N(C)C)cc2)c1 (stereo not drawn)	i	1%	-1%	-3%	13µM*	-9%
